TSHR antagonist: Antagonists of the Thyroid Stimulating Hormone Receptor: HTS campaign. Thyrotropin receptor (Homo sapiens), P16473. TSHR-expressing cells, TSH-stimulated cAMP HTRF, 2 h; hits give low values. activity change, negative = inhibition, % at 11.5 µM. 0.2% of 330,000 active. AID 504810, 2011;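 active = activity change below a set negative limit, meaning inhibition stronger than a set level, cut at about -70% in these data; inconclusive = activity change between two set negative limits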; also: % is scaled to controls: 0 for no effect and ±100 for the full control effect
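Read-out is FRET at 665 nm (cryptate excitation 337 nm) from a cryptate-tagged anti-cAMP antibody, competed by cell cAMP against cAMP-d2. Compounds are tested on freshly harvested TSHR cells challenged with 4nM TSH (EC80) for 2 hours at 37 deg C.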
Anesthetic bind: qHTS Assay for Identification of Novel General Anesthetics. Potency, µM (doses to about 77.5 µM), for inactives: top-dose activity change, negative = displacement, actives largely listed as inhibitors. Ferritin light chain (Equus caballus), P02791. apoferritin/1-aminoanthracene competitive binding, fluorescence. 0.074% of 350,000 active; also: potency is read from the fitted curve at half-maximal effect; % is scaled to controls: 0 for no effect and ±100 for the full control effect; nearly all actives have a fitted effect of over 20% in size
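Steps: apoferritin (10 uM) was premixed with half-saturated 1-AMA in PBS, compounds were pin-transferred, plates stood 10 min at room temperature, fluorescence was read at 380/535 nm, and curves were fitted with a Hill equation.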
PTAP TSG101 blk: qHTS Assay for Iinhibitors of HIV-1 Budding by Blocking the Interaction of PTAP/TSG101. Fluorescence polarization, FITC-PTAP peptide / Tsg101 binding. Potency, µM (titrated, usually from 115 µM), without a hit: top-dose activity change, negative = inhibition, most hits filed as inhibitors. 340,000 tested, under 10 active. AID 493005, 2010; active = well fitted inhibition curve with a large enough effect in the main read-out, with a control signal flat, not every such curve was filed as active; inconclusive = small, poorly fitted or top-dose-only effect, or effect the other way, or a change in a side signal; inactive = no such curve, though single readings can be large or run the other way; also: potency is read from the fitted curve at half-maximal effect; % of control where 0% means no effect
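Fluorescence anisotropy tracks displacement of a FITC-tagged PTAP peptide (50 nM) from the Tsg101 binding domain (10 uM), following a 20 min room-temperature incubation at pH 7.5.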
BRCA1 expr act: qHTS Assay to Identify Small Molecule Activators of BRCA1 Expression; MCF7-BRCA1-FFLuc reporter, luminescence, 48 h; response scale: scaled: vehicle 0%, 10 µM genistein 100%; Potency, µM (series often up to 46.1 µM), for the others: at the top dose activation, hits mostly activators; 1.1% of 380,000 active; AID 624202, 2012; also: potency is read from the fitted curve at half-maximal effect; nearly all actives have a fitted effect of over 80% in size
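MCF7-BRCA1-FFLuc cells, 2000/well in phenol-red-free MEM, attached 2 h then treated 48 h at 37 C. Luciferase luminescence read 15 min after reagent; normalized to genistein maximum activation (10microM) and DMSO, concentration-response fitted.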
S-ASM inh: Inhibitors of Secretory Acid Sphingomyelinase (S-ASM): qHTS. Sphingomyelin phosphodiesterase (Homo sapiens), P17405. Potency, µM (doses to about 57.5 µM), without a hit: at the highest dose activity change, negative = inhibition, usual class: inhibitors. AID 504937, 2011. placental ASM, HMU-PC fluorogenic substrate, 60 min. 0.006% of 340,000 active; also: potency is read from the fitted curve at half-maximal effect
Target sequence (P17405 47-631 limits assumed): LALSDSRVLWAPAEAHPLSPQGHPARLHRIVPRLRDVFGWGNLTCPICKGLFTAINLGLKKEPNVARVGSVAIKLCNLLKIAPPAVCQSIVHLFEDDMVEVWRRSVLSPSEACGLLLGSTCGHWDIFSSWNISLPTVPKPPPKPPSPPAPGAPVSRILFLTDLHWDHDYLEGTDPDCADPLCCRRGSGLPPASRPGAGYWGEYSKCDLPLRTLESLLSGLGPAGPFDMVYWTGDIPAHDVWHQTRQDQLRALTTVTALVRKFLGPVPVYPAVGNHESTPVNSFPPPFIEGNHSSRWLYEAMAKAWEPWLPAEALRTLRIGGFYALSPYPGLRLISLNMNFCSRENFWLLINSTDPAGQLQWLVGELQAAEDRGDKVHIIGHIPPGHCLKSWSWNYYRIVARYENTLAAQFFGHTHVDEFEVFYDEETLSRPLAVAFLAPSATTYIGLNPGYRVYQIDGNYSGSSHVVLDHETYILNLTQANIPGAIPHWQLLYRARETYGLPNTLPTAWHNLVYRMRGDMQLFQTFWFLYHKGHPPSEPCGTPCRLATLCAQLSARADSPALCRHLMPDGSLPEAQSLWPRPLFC
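Fluorogenic HMU-PC substrate (9 uM final) is turned over by placental ASM in 60 min at 37 C after a 10 min compound preincubation. Reaction ended by alkaline stop (pH 10), with fluorescence read at 386/447 nm.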
* = called active by the depositor; i = inactive; ? = inconclusive; · = no result shown; [ ] = remark or other dose. An excerpt weighted towards active compounds, which were near 1.2% of everything screened. Unless noted, calls follow the shape of the dose curve; as a rule, active = well fitted curve in the direction sought with a large enough effect; inconclusive = small, poorly fitted or top-dose-only effect, or another doubt; inactive = no such curve, though single readings can be large; an effect the other way counts as inactive or inconclusive.

SMILES	TSHR antagonist	Anesthetic bind	PTAP TSG101 blk	BRCA1 expr act	S-ASM inh
COC(=O)Cn1c(SCc2ccccc2)nc2ccccc21	-3	-21%	-3%	7.9µM*	4%
Cc1cc(C)cc(NC(=O)N2CCc3ccccc3C2)c1	9	?	-4%	?	-2%
Clc1ccc(-c2csc(N3CCOCC3)n2)cc1	-7	?	0%	7.1µM*	-1%
NC(=Nc1ccccc1)NC(=O)c1nc(Cl)c(N)nc1N	-15	-9%	-6%	5.6µM*	447%
Cc1ccccc1C(=O)O/N=C(\N)Cc1cccs1	1	?	-6%	8.9µM*	0%
COCCOC(=O)N1CCN(/[N+]([O-])=N/Oc2ccc([N+](=O)[O-])cc2[N+](=O)[O-])CC1	·	·	·	-66%	·
CCc1nnc(NC(=O)c2ccc(OC)cc2)s1	-9	-1%	-1%	7.1µM*	2%
Cc1ccc(CN2CCNC(=O)C2CC(=O)NC2CCCCCC2)cc1 (stereo not given)	13	?	-1%	3%	1%
O=C(NCc1ccc(Cl)cc1Cl)Nc1ccccc1	·	·	0%	?	0%
O=C(Nc1cc(Cl)ccc1O)c1cc(-c2ccco2)on1	-3	-4%	-1%	6.3µM*	-1%
CSc1nnc(NC(=O)c2ccc3c(c2)OCO3)s1	-9	-2%	-3%	-29%	4%
O=C(C[n+]1cc(Br)cc2ccccc21)c1ccc(O)c(O)c1	·	·	·	-49%	·
CC(C)c1ccc(OC(=O)c2cc(-c3ccccc3)on2)cc1	·	14µM*	·	·	·
O=C(c1ccccc1)c1cccc(NC(=O)c2ccco2)c1	-11	-21%	-1%	11µM*	-1%
Cc1ccc(SCc2nc(N)nc(Nc3ccccc3C)n2)c(C)c1	18	1%	-1%	23%	-2%
COC(=O)c1ccc(NC(=O)Nc2ccc(F)cc2F)cc1	-7	-6%	-8%	3.2µM*	1%
CCN(CC)C(=O)c1sc2nc(-c3ccc(OC)cc3)cn2c1C	-7	-11%	0%	2.8µM*	-4%
CCCn1cnc2cc(NCc3ccc(Br)cc3)ccc21	3	-23%	-1%	46%	-6%
COc1cc(OC)c(NC(=O)CCCn2nc(C)c3sc4ccccc4c3c2=O)cc1Cl	·	5%	·	·	·
CNc1nn(-c2cccc(Cl)c2)nc1N	14	-8%	0%	10µM*	1%
O=C(CSc1nnc(-c2ccccc2F)o1)N1CCCC1	4	3%	-1%	?	-1%[11.5 µM]
Cc1cc2ccc(Cl)nc2nc1C	·	·	·	11%	·
COc1ccc2nc(-c3ccc(N(C)C)cc3)sc2c1	·	38%	·	·	·
NC(=O)C1CCN(c2nc(-c3cccc4sc5ccccc5c34)cs2)CC1	-17	·	·	·	·
OC[C@@H](O)C(O)[C@H](O)[C@H](O)CO (stereo not given in full)	·	-12%	·	·	·
SMILES	TSHR antagonist	Anesthetic bind	PTAP TSG101 blk	BRCA1 expr act	S-ASM inh
O=C(NCCc1ccc(F)cc1)Nc1ccc2c(c1)OCO2	5	-12%	-4%	13µM*	0%
CNC(=O)c1c(Br)cnn1-c1ccc(C)cc1	1	-6%	0%	?	-3%
CCCCC/C=C\C=C\[C@H](O)CCCCCCCC(=O)O	·	0%	·	·	·
CCOc1ccc2nc(SCC(=O)N(C)C)[nH]c2c1	9	-2%	1%	10µM*	4%
COc1ccc(/C=C/c2ccc3ccccc3n2)c(OC)c1	·	·	·	-56%	·
COc1cccc(NC(=O)NC2CCCCCCC2)c1	3	?	-1%	10µM*	0%
Cc1csc(Nc2nc(N)c(C(=O)Nc3ccccc3)o2)n1	-1	16%	-6%	7.9µM*	1%
Cc1nc(NCCc2ccccc2)sc1C(=O)N(C)C	3	?	-3%	?	3%
Cc1cc(OCc2cc(C(=O)N(C)C3CCOC3)no2)cc(C)c1Cl (stereo not given)	-10	?	-6%	2.8µM*	-3%
CC(C)=CC(=O)Nc1ccc(OCc2ccccc2)cc1	16	?	-1%	2.8µM*	0%
COc1cc2nc(N3CCCN(C)CC3)nc(NC3CCNCC3)c2cc1OC	·	·	·	0%	·
CC1CCC(NC(=O)c2cc3c(s2)CCCC3)CC1 (stereo not given)	-4	·	-2%	4µM*	-4%
Cc1ccc(Nc2cc(C)nc3ccc(C)cc23)cc1	-96*	-11%	-3%	0%	-7%
O=C(CN1CCN(C(=O)c2ccccc2)CC1)Nc1cc(S(=O)(=O)N2CCCC2)ccc1Cl	-21	·	1%	-28%	4%
CC(=O)c1c(C)[nH]c(C(=O)OCC(=O)Nc2cc(Cl)ccc2[N+](=O)[O-])c1C	-77*	-3%	3%	-52%	-17%
CS(=O)(=O)Nc1c(O)ccc2c1CCCC2C1=NCCN1 (stereo not given)	·	6%	·	·	·
c1ccc(CCc2nc3ccccc3[nH]2)cc1	0	-19%	-7%	6.3µM*	-4%
Cc1ccccc1NC(=O)CSc1nc2ccc(NC(=O)c3cccs3)cc2s1	·	226%	·	9%	·
O=C(COC(=O)c1cccc([N+](=O)[O-])c1)c1ccc(OCc2ccccc2)cc1	1	-2%	-1%	5µM*	-3%
C1NNCC12CNNC2	·	·	·	0%	·
CCCCCCCCCCCCCCCCOCC(COP(=O)([O-])OCC[N+](C)(C)C)OC (stereo not given)	·	-3%	·	·	·
O=C(OCc1ccc(Cl)c(Cl)c1)c1ccc[nH]1	-31	?	-8%	13µM*	-6%
CC(C)[C@H](NC(=O)[C@H](CCCCN)NC(=O)[C@@H](NC(=O)[C@@H]1CCCN1C(=O)[C@H](CCCN=C(N)N)NC(=O)[C@H](CCCN=C(N)N)NC(=O)[C@H](CCCCN)NC(=O)[C@H](CCCCN)NC(=O)CNC(=O)[C@@H](NC(=O)[C@@H]1CCCN1C(=O)[C@@H](N)CCCCN)C(C)C)C(C)C)C(=O)N[C@@H](Cc1ccc(O)cc1)C(=O)N1CCC[C@H]1C(=O)O	·	-3%	·	·	·
CCc1ccc(OC(=O)Nc2ccccc2)cc1	3	?	-1%	2.8µM*	-2%
COc1cccc(-c2csc(NC(C)=O)n2)c1	-2	3%	-5%	13µM*	-1%
O=C(NC1CC1)c1ccc(F)cc1Cl	9	-6%	3%	-6%	3%
O=C(O)c1cc2cccc([N+](=O)[O-])c2[nH]1	·	·	·	0%	·

Bioassay records deposited in PubChem BioAssay by National Center for Advancing Translational Sciences (NCATS).
